Laboratory results from PubChem BioAssay AID743397 (Broad Institute, 2014).
The whole screen tested about 340,000 compounds, of which about 330 (0.097%) were called active.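 The calls were made as follows: active = mean replicate inhibition of at least 30% and at least 1% of replicates passing that level; inconclusive = only one of the two criteria is met; inactive = neither criterion is met.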 What follows is part of a selection rich in actives, with near analogues and random picks from the rest.

Each molecule was assayed on Voltage-dependent L-type calcium channel subunit alpha-1D (CaV1.3) ICDI/IQ interaction (assay: Primary screen for inhibitors of IQ motif and Ca2+-dependent inactivation inhibitor domain binding in CACNA1D, Förster resonance energy transfer in living cells, single-concentration test (AID 743397;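 also: 0% = median of the neutral control wells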)). Settings: HEK cells, CFP/YFP FRET ICDI-IQ, plate reader, 10 min; at 12.3 µM; active compounds read high; percent FRET-ratio fall versus neutral wells.

inhibition, active:
Cc1nc2ccccc2c2oc(C(=O)NCCCN3CCC(C)CC3)cc12 61.5%
CCCCN(CCCC)CC(O)Cn1c2ccccc2c(=O)c2ccccc21 (centres undefined) 107%
CCn1c(=N)c(C(=O)NCCCOC)cc2c(=O)n3cccc(C)c3nc21 45.8%
CN(C)CCOCCOc1ccc(Cl)c2ccccc12 62.4%

inhibition, inactive:
COc1ccc(C2C(C#N)=C(N)N(c3ncn[nH]3)C3=C2C(=O)CCC3)cc1 (centres undefined) -4.27%
COc1cncc(-c2cnc3sc(NCCc4ccccn4)nn23)c1 -4.67%
CCCCC[C@H](C)N1C[C@@H](COCc2ccccc2)Oc2cc(N3CC[C@@H](N(C)C)C3)ccc2S1(=O)=O -7.78%
Cc1cc(Br)cn2c(Cc3ccccc3C(F)(F)F)c(-c3ccc(C#N)cc3)nc12 -10%
COC(=O)[C@]12C[C@H](CC(=O)NCc3ccccc3)C(=O)N(CCC3=CCCCC3)C1=C[C@H](C(C)(C)C)O[C@@H]2C -8.62%
CN[C@H]1C[C@H]2c3[nH]c4c(-c5ccccc5)cccc4c3CCN2C(=O)[C@H]1[C@H](C)O -3.8%
CN(C)CCOc1ccc(Cl)cc1C(C)(C)C 3.19%
COC(=O)C1=C(C)N(Cc2cccc(C(F)(F)F)c2)C(=NCc2ccccc2)NC1c1ccc(Cl)cc1 (centres undefined) -3.3%
CCCCc1c(-c2ccc(Br)cc2)ncn1CCc1ccccc1OC -9.97%
O=C(NNC(=O)c1ccc(Cl)nc1)c1ccc(Br)cc1 -6.15%
O=S1(=O)c2c(cccc2N2CCCCC2)O[C@H](COCc2ccccc2)CN1C1CC1 -6.9%
COc1ccccc1Cc1c(-c2ccc(F)cc2)nc2ccc(C)cn12 -8.77%
COC(=O)c1ccc(CN2C(=O)[C@]3(OCCC=C[C@H]3C)c3c(Br)cccc32)cc1 -5.34%
COC(=O)N1Cc2ccnnc2CC1c1ccccc1Br (centres undefined) -4.44%
COC(=O)C(C(=O)OC)c1ccccc1NS(=O)(=O)c1cccc2ccccc12 -10.7%
O=C(C(=O)N1CCC(CNS(=O)(=O)Cc2ccccc2)CC1)c1cc2ccccc2o1 -8.57%
CCOc1ccccc1C(=O)N1CCC[C@@H]1C(=O)N1CCC[C@H]1C(=O)NCc1ccccc1 -4.37%
COC(=O)C1=C(C(=O)OC)C2C=C(C(C)C)C1C(=O)C2(C)O (centres undefined) -3.68%
O=C(NCc1ccccc1)[C@H]1CCCN1C(=O)[C@H]1CCCN1C(=O)c1cc(F)cc(F)c1 -8.46%
COc1ccc(-c2ccc3c(n2)CCCN3S(=O)(=O)c2ccc(C)cc2)cc1 -4.73%
COc1ccc(C2CC(c3cccs3)=NN2C(=O)CSc2nncs2)cc1OC (centres undefined) -3.4%
COC(=O)c1c(-c2ccc(OC)cc2)c2c(c3c4cc(OC)ccc4n(S(=O)(=O)c4ccc(F)cc4)c13)C(=O)N(C)C2 -5.34%
COC(=O)[C@@]12C[C@@H](CC(=O)NCCCCc3ccccc3)C(=O)N(Cc3ccccc3)C1=CCC(C)(C)C2 -17%
COC(=O)[C@@]12C[C@@H](CC(=O)N3CCC(c4ccccc4)CC3)C(=O)N(Cc3ccccc3)C1=CCC(C)(C)C2 -9.64%
Cc1cc2c(nc1C)CCCN2C -4.25%
Cc1cc(OC(=O)NCCc2ccc(F)cc2)ccc1F -6.4%
CN1CCCc2nc(-c3ccccc3)ccc21 -4.26%
C#CCN([C@@H](C)C(=O)OCC)S(=O)(=O)c1ccc(Br)cc1F -4.44%
COc1cccc(CNC(=O)[C@H]2CCCN2C(=O)[C@H]2CCCN2C(=O)c2ccc(F)cc2)c1 -5.95%
COc1ccc(CNS(=O)(=O)c2cc(Br)ccc2Br)cc1 -5.62%
CCc1ccc(C2=CC(=O)CC(C)(C)C2=O)cc1 -7.01%
COC(=O)c1ccc2ccccc2c1OC1OC(CO)C(O)C(O)C1NC(C)=O (centres undefined) -1.34%
COC(=O)[C@]12C[C@H](CC(=O)NCCCCc3ccccc3)C(=O)N(Cc3ccc4c(c3)OCO4)C1=C[C@H](C(C)(C)C)O[C@@H]2C -10.1%
OC(c1ccccc1)(c1ccccc1)C1CCN(CCCOc2ccc(-c3ccsc3)cc2)CC1 -9.67%
CC(C)[C@H]1COCCS(=O)(=O)N1Cc1ccccc1-c1cccc2c1sc1ccccc12 -4.21%
CCOC(=O)C1=C(C(=O)OCC)C2N(Cc3ccc(C#N)cc3)c3ccccc3[C@@]23C[C@@H](C(=O)OC)N(S(=O)(=O)c2ccc(F)cc2)C3=N1 (some centres undefined) -8.5%
COc1ccccc1-c1ccc([C@@H]2C[C@H]3[C@H](CON3C)CN2S(=O)(=O)c2cc(Cl)cc(Cl)c2)cc1 -4.02%
C=CCN=C1NC(c2cccc(C(F)(F)F)c2)C(C(=O)OC)=C(C)N1C (centres undefined) -4.33%
COC(=O)c1cc2c(c3c4ccccc4n(S(=O)(=O)c4cccc(C)c4)c13)C(=O)N(Cc1ccccc1)C2 -4.46%
COCCCNC(=O)C[C@H]1C[C@@]2(C(=O)OC)C(=C[C@H](C(C)(C)C)O[C@@H]2C)N(Cc2ccc3c(c2)OCO3)C1=O -3.83%
C[C@@H]1CN([C@H](C)CO)C(=O)CCCn2cc(nn2)CO[C@H]1CN(C)C(=O)Nc1ccc(N2CCCCC2)cc1 -8.15%
CSc1ccc(Oc2cccc3c2S(=O)(=O)N([C@H](C)c2ccccc2)C[C@@H](COCc2ccccc2)O3)cc1C -9.54%
CCOC(=O)C1CSCCS(=O)(=O)N1Cc1ccc(Cl)cc1 (centres undefined) -4.73%
c1ccc(-c2ccc(OCCN3CCOCC3)cc2)cc1 -9.07%
CCN1CCN(CC(=O)Nc2sc3c(c2C#N)CCC3)CC1 -6.79%
COc1ccc(CCn2c(=N)c(C(=O)NCC3CCCO3)cc3c(=O)n4cccc(C)c4nc32)cc1OC (centres undefined) -7.32%
CCCn1c(=O)c(-c2ccccc2)c(O)c2ccccc21 -7.92%
COC(=O)C1=C(C)N(Cc2ccccc2C(F)(F)F)C(=NCC2CC2)NC1c1cccc(Cl)c1 (centres undefined) -11.5%
CCOC(=O)c1oc2c(CN3CCN(C)CC3)c(O)ccc2c(=O)c1-c1ccc(Br)cc1 -4.95%
CC(C)[C@@H](C)/C=C/[C@@H](C)[C@H]1CC[C@@H]2[C@]1(C)CCC1[C@]23C=C[C@]2(C[C@@H](O)CC[C@]12C)N(c1ccc([N+](=O)[O-])cn1)O3 (some centres undefined) -8.61%
C[C@@H]1ON(C)[C@H]2C[C@H]3c4cc(N5CCOCC5)ccc4CCN3C[C@@H]12 -4.48%
COC(=O)C1=C(C)N(Cc2ccc(C(F)(F)F)cc2)C(=NCc2ccc(C(F)(F)F)cc2)NC1c1cccc(Cl)c1 (centres undefined) -9.62%
CC(C)(C)c1ccc(S(=O)(=O)NCC2CCN(C(=O)C(=O)c3cc4ccccc4o3)CC2)cc1 -8.19%
COC(=O)C1=C(C)N(Cc2cccc(C(F)(F)F)c2)C(=NCc2ccccc2)NC1c1ccccc1C(F)(F)F (centres undefined) -1.85%
Nc1nc2c(ncn2[C@@H]2O[C@H](C(=O)N[C@@H](Cc3ccccc3)C(=O)NCc3ccccc3)[C@@H](O)[C@H]2O)c(=O)[nH]1 -5.12%
CCCCCCCCN1C(=O)[C@@H](CC(=O)NCc2ccc(C)o2)C[C@@]2(C(=O)OC)C1=C[C@H](C(C)(C)C)O[C@@H]2C -10.3%
O=c1[nH]c(-c2ccccc2)cn1C1CCN(Cc2ccc(-c3nc4ccc(F)cc4nc3-c3ccccc3)cc2)CC1 -6%
Nc1[nH]c(C(=O)c2ccc(Br)cc2)c(-c2ccc3c(c2)OCO3)c1C(=O)NCCc1c[nH]c2ccccc12 -16.2%
COC(=O)[C@H](CC(C)C)NS(=O)(=O)c1c(F)cccc1F -4.96%
CCCCNc1cccc2c1S(=O)(=O)N[C@@H](C)CO2 -5.83%
CCOC(=O)c1ccc(-c2ccc3ncnc(N(C)Cc4sccc4C)c3c2)o1 -9.32%
C=CCN1C(=O)N(Cc2ccccc2)c2ccccc2S1(=O)=O -4.73%
Cc1cccc(/C(N)=N/OC(=O)c2ccccc2Cl)c1 1.19%
CC1CCCN(c2cccc3c2S(=O)(=O)N(Cc2ccc(F)cc2)[C@@H](C)[C@H](c2ccccc2)O3)C1 (some centres undefined) -4.9%
O=S1(=O)c2c(cccc2N2CCCC2)O[C@H](COCc2ccccc2)CN1C1CC1 -7.56%
Cc1ccc(NS(=O)(=O)c2cc3c(cc2Br)NC(=O)CO3)cc1C -4.61%
C[C@H](O)[C@@H]1CN2CCc3ccc(-c4ccc5c(c4)OCO5)cc3[C@@H]2C[C@@H]1N(C)C(=O)C1CCCCC1 -2.76%
Cc1ccc(NC(=O)N2c3ccccc3SC2c2ccco2)c(C)c1 (centres undefined) -10.9%
CC(=NNC(N)=O)c1ccc(Cl)c(-n2cccc2)c1 -7.9%
COc1ccccc1C(=O)N1O[C@]23C=C[C@]14C[C@@H](O)CC[C@]4(C)C2CC[C@]1(C)[C@@H]([C@H](C)/C=C/[C@H](C)C(C)C)CC[C@H]13 (some centres undefined) -9.42%
